Records with an inconclusive call do not appear. Values without a mark were called inactive. Calls come from the whole dose curve.
target: Retinoic acid receptor RXR-alpha (Homo sapiens) (UniProt P19793); test: qHTS assay to identify small molecule agonists of the RXR signaling pathway (AID 1159527); conditions: HEK293T RXRa-UAS-bla, beta-lactamase ratio, 16 h; series mostly up to 76.8 µM; activation: at the top concentration; note: nearly all actives have a fitted effect of over 35% in size
Description: U.S. Tox21 Program National Center for Advancing Translational Sciences [NCATS] NIH Chemical Genomics Center [NCGC] U.S. Environmental Protection Agency [EPA] National Institutes of Environmental Health Sciences [NIEHS] National Toxicology Program [NTP] U.S. Food and Drug Administration [FDA] Tox21 Assay Overview: The Retinoid X receptor (RXR), a nuclear hormone receptor expressed in liver, spleen, placenta, epidermis, central nervous system. These receptors are able to form homo and heterodimers with other nuclear receptors and due to this heterodimerizing ability, RXR functions as master regulators producing diverse physiological effects. Three subtypes of RXR exist; alpha, beta and gamma. Retinoid X receptor alpha (RXR-alpha) has potential roles in metabolic signaling pathways, skin alopecia, dermal cysts, cardiac development, insulin sensitization etc. Therefore screening environmental chemicals on RXR-alpha signaling can be used for the studies focused on such therapeutic applications. For quantification of RXR-alpha ligands signaling, GeneBLAzer RXR alpha-UAS-bla HEK 293T (Life Technologies, Carlsbad, CA) cells containing a beta-lactamase reporter-gene under control of Retinoid X receptor-alpha response element were used to screen Tox21 10K library.
Tox21 Assay Protocol Summary: RXR-alpha HEK 293T cells were dispensed at 2,000 cells/6 uL of assay medium containing 2% charcoal-stripped FBS using a Multidrop Combi (ThermoFisher Scientific, Waltham, MA) dispenser. The assay was performed in black wall/clear-bottom 1536-well plates (Greiner Bio-One North America Inc. Monroe, NC). 9-cis retinoic acid was used as a positive control in the agonist mode screen. After the assay plates were incubated at 37 C and 5% CO2 for 5 hr, 23 nL of compounds dissolved in DMSO, positive controls or DMSO only were transferred to the assay plate by a Pintool station (Kalypsys, San Diego, CA). The assay plates were incubated at 37 C and 5% CO2 for 16 hr. One uL of LiveBLAzer B/G FRET substrate (Life Technologies) was added using a Flying Reagent Dispenser (Aurora Discovery, San Diego, CA) and the plates were incubated at room temperature for 2 hr. Fluorescence intensity (405 nm excitation, 460/530 nm emission) was measured using an Envision plate reader (PerkinElmer, Shelton, CT).
% is set by controls: 0 for no effect and ±100 for the full control effect.

Retinoic acid receptor RXR-alpha (Homo sapiens), sequence (P19793 whole entry, looked up): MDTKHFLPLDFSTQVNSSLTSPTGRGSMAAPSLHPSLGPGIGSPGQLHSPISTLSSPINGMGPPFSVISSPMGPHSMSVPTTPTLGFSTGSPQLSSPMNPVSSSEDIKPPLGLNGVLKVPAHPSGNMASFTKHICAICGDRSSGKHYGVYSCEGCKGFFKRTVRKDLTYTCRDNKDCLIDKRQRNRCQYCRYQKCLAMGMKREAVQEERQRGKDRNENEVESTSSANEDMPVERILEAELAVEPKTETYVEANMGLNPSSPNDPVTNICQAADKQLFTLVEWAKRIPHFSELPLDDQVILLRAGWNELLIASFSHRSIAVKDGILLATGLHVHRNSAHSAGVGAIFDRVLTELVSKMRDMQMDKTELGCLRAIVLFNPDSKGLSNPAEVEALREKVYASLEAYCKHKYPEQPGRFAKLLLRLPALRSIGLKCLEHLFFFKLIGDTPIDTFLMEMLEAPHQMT

Compound | activation
Cc1nc(C)nc(N2C[C@@H](C)N(c3ccnc([C@@H](C)O)n3)[C@@H](C)C2)n1 | -14.4% [at 35.3 µM]
CCCCCCCCCOCC1CO1 (stereo not given) | -12.1%
Cc1ccc2c(c1)c1c3n2CCNC3CCC1 (stereo not given) | -3.97% [at 35.3 µM]
C[C@H]1O[C@H](O[C@H]2[C@H](O)[C@@H](O)[C@@H](O[C@H]3[C@H](O)[C@@H](O)[C@H](O)O[C@@H]3CO)O[C@@H]2CO)[C@H](O)[C@@H](O)[C@@H]1N[C@H]1C=C(CO)[C@@H](O)[C@H](O)[C@H]1O | 0.0395% [at 35.3 µM]
NS(=O)(=O)c1ccc(Cl)c(S(N)(=O)=O)c1 | 7.51% [at 35.3 µM]
CCC(CO)CO | 10.8%
O=C(O)/C=C/c1ccccc1 | 4.64%
CC(=O)c1ccc(OCC(=O)N2CCCCC2)cc1 | 1.63% [at 35.3 µM]
CNC(=O)NC | 1.62%
NC(=O)C1(N2CCCCC2)CCN(CCCC(=O)c2ccc(F)cc2)CC1 | 1.58% [at 35.3 µM]
CNCc1ccccc1 | 1.44% [at 35.3 µM]
CC(=O)OC(C)(C)Cc1ccccc1 | 5.94%
CCC(C)N (stereo not given) | 6.88%
CCCCOC(=O)[C@@H](C)Oc1ccc(Oc2ccc(C(F)(F)F)cn2)cc1 | -0.81%
CC(C)CCCCCCOC(=O)C1CCCCC1C(=O)OCCCCCCC(C)C (stereo not given) | -5.22%
CC(C)COC(=O)COc1ccc(Cl)cc1Cl | -18.2%
COc1ccc(OC)c(NC(=O)CC(C)=O)c1 | 2.84%
C=C(C)[C@@H]1CC[C@@H](C)C[C@@H]1O | 8.1%
Cc1nc([N+](=O)[O-])cn1-c1ccc([N+](=O)[O-])cc1 | -0.449% [at 35.3 µM]
Cc1ccc(S(=O)(=O)NC(=O)NC2CCCCCCC2)cc1 | 0.0253% [at 35.3 µM]

Compound | activation
Nc1ccc(/C=C/c2ccc(N)cc2S(=O)(=O)O)c(S(=O)(=O)O)c1 | 6.35% [at 0.29 µM]
Cc1ncc([N+](=O)[O-])n1CC(O)CCl (stereo not given) | -1.97% [at 35.3 µM]
CC(C)C(=O)c1ccccc1 | 0.0652%
CCC1Nc2cc(Cl)c(S(N)(=O)=O)cc2S(=O)(=O)N1 (stereo not given) | -3.54% [at 35.3 µM]
Nc1ccnc(=O)[nH]1 | 1.52%
CCOC(=O)CCc1ccccc1 | 9.05%
CCOC(=O)CC#N | 4.34%
CCC(C)(CCC(C)C)C(=O)[O-].CCC(C)(CCC(C)C)C(=O)[O-].[Zn+2] (stereo not given) | 0.713%
CC(C)CCO | 6.96%
O=C(COCCOCCOCC(=O)Nc1c(I)cc(I)c(C(=O)O)c1I)Nc1c(I)cc(I)c(C(=O)O)c1I | 6.09% [at 35.3 µM]
OC[C@@H](O)[C@H](O)[C@@H](O)[C@@H](O)CO | 10.6%
CCCOC(=O)CCCCC(=O)OCCC | 4.33%
Nc1cc(S(=O)(=O)O)ccc1S(=O)(=O)O | 7.28%
CCCCC(=O)N(C)C | 5.62%
CC(C)CCC(=O)CCC(C)C | -0.22%
CC(=O)Nc1ncc([N+](=O)[O-])s1 | 10.2% [at 35.3 µM]
C1=C\CC/C=C\CC/1 | -0.778%
CCCCCN(CCCOC)C(=O)C(CCC(=O)O)NC(=O)c1ccc(Cl)c(Cl)c1 (stereo not given) | -5.19% [at 35.3 µM]
NC(Cc1c[nH]c2ccccc12)C(=O)O (stereo not given) | 3.9% [at 35.3 µM]
COc1cc(C=O)ccc1OC(=O)C(C)C | -15.2%

— PubChem BioAssay (Tox21)
